The values that follow come from PubChem BioAssay.

Experiment [1] can be described thus: resazurin metabolic signal in HepG2 cells – cell-based, resazurin fluorescence, 24 h, PK04 Diversity Set, profiling panel (AID 1172). Also: test concentration not given here. Conditions: HepG2 viability, higher = more signal.
The nature of experiment [2]: budding yeast growth changes without added modifier – OD600, strain BY4716, 24 h, basal condition, primary screen (AID 1173). The conditions noted are these: S. cerevisiae BY4716 growth, OD600, 24 h; higher = more signal, called active from +8 up or from −8 down.
Experiment [3] in a line: viability profiling in MM1S myeloma cells – cell-based, resazurin fluorescence, basal, 24 h, PK04 Diversity Set, profiling panel (AID 1174). Also: test concentration not given here. The conditions noted are these: higher = more signal, called active from +8 up or from −8 down.
Experiment [4] has as its target Dihydroorotate dehydrogenase (quinone), mitochondrial (Plasmodium falciparum (isolate 3D7)) (UniProt Q08210). Kind of experiment: inhibition of P. falciparum DHODH – biochemical, C-terminal His tag, absorbance 600 nm, primary screen (AID 1175).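 Also: recombinant parasite enzyme with a five histidine tag at its C terminus; test concentration not given here.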 The conditions noted are these: PfDHODH enzyme, DCIP absorbance 600 nm; higher = more signal, called active from +8 up or from −8 down.

Experiment [5] is described as follows: inhibition of PAO1 biofilm formation – strain PAO1, LB-PBS medium, absorbance 600 nm, primary screen (AID 1176). Also: test concentration not given here. Conditions: P. aeruginosa PAO1 growth/biofilm, A600, 12 h; higher = more signal.
A short description of experiment [6]: growth modulation of vineyard yeast isolate – strain RM11-1a, OD600, basal, 24 h, primary screen (AID 1177).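 Also: cultures grown under basal conditions with no added stressor; test concentration not given here.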 Conditions: S. cerevisiae RM11-1a growth, OD600, 24 h; higher = more signal, called active from +8 up or from −8 down.
Experiment [7] is described as follows: growth of efflux-deficient E. coli DRC39 – strain DRC39, OD650, 24 h, E. coli filamentation inducers, primary screen (AID 1178).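 Also: growth measured as culture turbidity by optical density at 650 nm; test concentration not given here.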 The conditions noted are these: E. coli DRC39 acrAB, higher = more signal, called active from +8 up or from −8 down.
A short description of experiment [8]: growth of efflux-deficient E. coli DRC39 – strain DRC39, OD650, 48 h, E. coli filamentation inducers, primary screen (AID 1179).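 Also: screen aims at cell division blockers that make cells filament.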 Conditions: E. coli DRC39 delta-acrAB growth, higher = more signal, called active from +8 up or from −8 down.
A short description of experiment [9]: viability profiling in RPMI8226 myeloma cells – cell-based, resazurin fluorescence, basal, 24 h, PK04 Diversity Set, profiling panel (AID 1180).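 Also: RPMI8826 multiple myeloma cell line at 5000 cells per well; test concentration not given here.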 Conditions: higher = more signal.
Experiment [10] addresses E3 ubiquitin-protein ligase XIAP (Homo sapiens) (UniProt P98170). The experiment can be described thus: small molecules binding XIAP protein – biophysical, small-molecule microarray, fluorescence 635 nm, primary screen (AID 1181).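 Also: score merges 667 nm emission and signal to noise over triplicate slides.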 Conditions: higher = more signal.

Calls of active or inactive are those of the source. Unless noted, no rule for the calls is given here.

Dihydroorotate dehydrogenase (quinone), mitochondrial (Plasmodium falciparum (isolate 3D7)), sequence (Q08210 whole entry, looked up): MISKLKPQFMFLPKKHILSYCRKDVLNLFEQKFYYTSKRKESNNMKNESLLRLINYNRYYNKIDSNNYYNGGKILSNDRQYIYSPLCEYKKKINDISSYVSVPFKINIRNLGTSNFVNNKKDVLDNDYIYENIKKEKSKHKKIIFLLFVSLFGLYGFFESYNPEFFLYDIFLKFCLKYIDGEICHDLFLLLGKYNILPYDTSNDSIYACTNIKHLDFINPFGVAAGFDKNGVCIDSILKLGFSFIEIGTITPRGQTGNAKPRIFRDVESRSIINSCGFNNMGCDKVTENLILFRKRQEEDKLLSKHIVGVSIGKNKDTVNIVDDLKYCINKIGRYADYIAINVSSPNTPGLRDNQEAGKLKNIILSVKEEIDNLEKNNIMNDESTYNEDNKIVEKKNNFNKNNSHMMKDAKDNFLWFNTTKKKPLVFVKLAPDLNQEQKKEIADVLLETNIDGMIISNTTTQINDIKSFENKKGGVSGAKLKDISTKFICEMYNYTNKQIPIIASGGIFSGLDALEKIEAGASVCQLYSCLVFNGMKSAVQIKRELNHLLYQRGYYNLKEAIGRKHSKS
E3 ubiquitin-protein ligase XIAP (Homo sapiens), sequence (P98170 whole entry, looked up): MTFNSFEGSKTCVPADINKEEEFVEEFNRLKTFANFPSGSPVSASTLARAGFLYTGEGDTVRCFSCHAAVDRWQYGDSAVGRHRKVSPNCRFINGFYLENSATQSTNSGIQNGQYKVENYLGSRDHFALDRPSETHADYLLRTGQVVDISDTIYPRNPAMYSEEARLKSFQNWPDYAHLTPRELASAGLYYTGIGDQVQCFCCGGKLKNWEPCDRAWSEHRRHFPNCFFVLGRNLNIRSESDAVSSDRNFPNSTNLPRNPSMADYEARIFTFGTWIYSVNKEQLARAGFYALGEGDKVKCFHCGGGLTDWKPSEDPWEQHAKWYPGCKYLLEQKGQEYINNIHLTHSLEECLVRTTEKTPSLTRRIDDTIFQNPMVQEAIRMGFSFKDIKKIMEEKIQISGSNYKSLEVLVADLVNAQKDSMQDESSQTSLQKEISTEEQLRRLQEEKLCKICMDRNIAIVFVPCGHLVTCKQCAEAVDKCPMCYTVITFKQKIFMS

As to `CCOC(=O)C1=CC[C@@H](c2ccccc2)N(S(=O)(=O)c2ccc(C)cc2)[C@H]1C=C(C)C`, the z-score is 0.576 in experiment [1]; 2.78 (inactive) in experiment [2]; -0.85 (inactive) in experiment [3]; 0.229 (inactive) in experiment [5]; 1.65 (inactive) in [6]; -0.147 (inactive) in experiment [7]. The z-score was 0.449 (inactive) in experiment [8] and -2.1 in experiment [9]. The values for the composite z-score in experiment [4] and in experiment [10] were 0.274 (inactive) and 0.394, respectively.
With `CCCN1C(=O)[C@@H]2Cc3c([nH]c4ccccc34)[C@@H](c3cccc(O)c3)N2C1=O`, the z-score in [1] is 0.944; in [2], 0.852 (inactive); in experiment [3] it was 0.327 (inactive); in experiment [5], 0.764 (inactive); in experiment [6], 0.0696 (inactive); in experiment [7], 0.19 (inactive). In addition, the z-score in experiment [8] was 0.0246 (inactive); in [9], 0.0074. In addition, the composite z-score is -0.931 (inactive) in experiment [4] and -0.313 in experiment [10].
In the case of `COC(=O)[C@@]1(Cc2ccccc2)[C@H]2c3cc(C(=O)N(C)C)n(Cc4ccccn4)c3C[C@H]2CN1C(=O)c1ccccc1`, the z-score in [1] was -0.802; in experiment [2], 1.6 (inactive); in [3], -1.33 (inactive); in experiment [5], 0.964 (inactive); in experiment [6] it was 0.781 (inactive); in [7], -1.19 (inactive). For the same compound, the figures for the z-score in experiment [8] and in experiment [9] were -0.507 (inactive) and -1.26, respectively. For the same compound, the composite z-score is 0.611 (inactive) in [4] and 0.124 in experiment [10].
As for `CC(C)[Si](C#C[Si](C(C)C)(C(C)C)C(C)C)(O[C@H](C)c1cn(Cc2cccc(Cl)c2)nn1)C(C)C`, the z-score in [1] was 0.205; in experiment [2], 0.916 (inactive); in experiment [3] it was 1.77 (inactive); in experiment [5], 0.444 (inactive); in [6] it was 0.0575 (inactive); in [7], 2.07 (inactive). Further, the values for the z-score in experiment [8] and in experiment [9] were 1.52 (inactive) and 1.68, respectively. Moreover, the results for the composite z-score in [4] and in experiment [10] were 0.621 (inactive) and -0.205, respectively.
As for `C=C(/C(=C/C[C@@H](OC(C)=O)c1ccccc1OCCO)c1cnc2ccccc2c1)C(C)C`, the z-score in experiment [1] is -1; in experiment [2], -1.34 (inactive); in [3], -0.601 (inactive); in [5], 0.108 (inactive); in experiment [6], 0.29 (inactive); in experiment [7], -0.997 (inactive). For the same compound, the results for the z-score in experiment [8] and in experiment [9] were -0.667 (inactive) and -0.267, respectively. The composite z-score in experiment [4] was -5.68 (inactive); in experiment [10], -0.102.
Regarding `COC(=O)[C@H]1N=C(c2ccc(OCCCO)cc2)O[C@H]1c1ccccc1CN=[N+]=[N-]`, the z-score in [1] was 1.55; in [2], -0.785 (inactive); in experiment [3] it was 0.236 (inactive); in experiment [5], -0.043 (inactive); in [6], 1.29 (inactive); in experiment [7] it was 0.535 (inactive). The figures for the z-score in experiment [8] and in experiment [9] were -0.0456 (inactive) and 1.32, respectively. Further, the composite z-score in [4] was 0.982 (inactive); in experiment [10], 0.331.
With `C#CCNS(=O)(=O)N(C)C`, the z-score in experiment [1] was 0.175; in [2], -0.61 (inactive); in experiment [3] it was -0.207 (inactive); in experiment [5], -0.218 (inactive); in experiment [6] it was 0.648 (inactive); in experiment [7], -0.263 (inactive). For the same compound, the z-score is 0.56 (inactive) in experiment [8] and 0.544 in [9]. Besides, the composite z-score in experiment [4] was 0.196 (inactive); in [10], -0.05.
Consider `[N-]=[N+]=NCc1ccccc1C[C@@]1(C(=O)NCCN2CCOCC2)N=C(c2ccc(OCCCO)cc2)O[C@@H]1c1ccccc1CN=[N+]=[N-]`, for which the z-score in experiment [1] is -0.709; in [2], 0.326 (inactive); in [3], -0.982 (inactive); in [5], 1.13 (inactive); in experiment [6], 1.15 (inactive); in experiment [7], 0.585 (inactive). In addition, the z-score is 0.239 (inactive) in experiment [8] and -0.971 in experiment [9]. Further, the composite z-score in experiment [4] was 1.06 (inactive); in experiment [10], 0.0905.
As to `COc1ccc([Si](C)(C)[C@H]2[C@H](CCn3cc(CCO)nn3)O[C@@]3(C(=O)N(Cc4cccc(N5C(=O)c6cccc7cccc5c67)c4)c4ccccc43)[C@@H]2C)cc1`, the z-score in [1] was -2.74; in experiment [2], 0.425 (inactive); in experiment [3] it was -6.02 (inactive); in experiment [5] it was 1.76 (inactive); in [6], 2.16 (inactive); in experiment [7] it was 2.38 (inactive). In addition, the z-score in experiment [8] is 1.74 (inactive); in experiment [9] it was -5.82. Further, the composite z-score in experiment [4] is -0.455 (inactive); in experiment [10], 0.235.
Consider `CC(C)(C)N1CC=CC23O[C@@H]4C=CCCOC(=O)C4[C@H]2C(=O)N(CCCO)[C@@H]3C1=O` (stereo not given in full), for which the z-score in experiment [1] is -0.884; in experiment [2], -0.434 (inactive); in [3], -1.12 (inactive); in experiment [5], -0.193 (inactive); in experiment [6], 0.605 (inactive); in [7], -1.23 (inactive). Moreover, the values for the z-score in experiment [8] and in experiment [9] were -1.27 (inactive) and -1.15, respectively. The composite z-score in experiment [4] was -3.53 (inactive); in [10] it was -0.263.
Consider `O=C1c2ccccc2[C@](Cc2ccccc2I)(C(=O)NC2CC2)[C@H](c2ccc(CO)cc2)N1Cc1ccccc1Cl`, for which the z-score in experiment [1] is 0.197; in experiment [2], 0.504 (inactive); in experiment [3], -0.405 (inactive); in experiment [5], 0.925 (inactive); in [6], 1.9 (inactive); in [7], 0.258 (inactive). Further, the z-score is -0.507 (inactive) in experiment [8] and -0.506 in experiment [9]. The values for the composite z-score in experiment [4] and in [10] were 0.37 (inactive) and 0.0432, respectively.
Regarding `C=CCC(OC(C)=O)[C@@H]1[C@@H](N(Cc2ccc(-c3ccccc3)cc2)C(=O)c2cccc3ccccc23)c2cc(OCCCO)ccc2N1C(=O)c1ccc2ccccc2n1` (stereo not given in full), the z-score in [1] was -0.253; in experiment [2] it was -0.953 (inactive); in [3] it was 0.0319 (inactive); in experiment [5], 0.161 (inactive); in experiment [6], -0.909 (inactive); in [7], 0.908 (inactive). Further, the values for the z-score in [8] and in experiment [9] were 0.376 (inactive) and 0.131, respectively. Moreover, the composite z-score is -0.178 (inactive) in experiment [4] and -0.0282 in experiment [10].
As to `C=C(CCCC)/C(=C/C[C@@H](OC(=O)c1ccncc1)c1ccccc1OCCO)c1cc(C(=O)OC)ccc1OC`, the z-score was -0.16 in [1]; 0.0793 (inactive) in experiment [2]; -1.38 (inactive) in [3]; 0.506 (inactive) in [5]; 0.111 (inactive) in experiment [6]; 0.275 (inactive) in experiment [7]. The z-score in experiment [8] was 0.223 (inactive); in experiment [9], -0.94. The values for the composite z-score in experiment [4] and in experiment [10] were -0.455 (inactive) and 0.057, respectively.
